TrxR1 substrate: substrates of rat thioredoxin reductase 1; O89049; purified TrxR1 substrate turnover, NADPH consumption readout; Potency, µM (doses to about 114 µM), without a hit: top-dose activity change, negative = substrate turnover; hit rate 0.01% among 390,000; AID 588456; further: potency means the concentration at half of the fitted maximal effect; nearly all actives have a fitted effect of over 50% in size
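Rat TrxR1, dispensed at 90 nM, was prereduced with 400 uM NADPH (final) for 5 min at ~22 deg C, then incubated with compound 15 min before 400 uM selenite. A first-read NADPH fluorescence drop versus no-compound background flagged substrates.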
GALK inh: inhibitors of human galactokinase | P51570 | Purified GALK, Kinase-Glo residual ATP luminescence | Potency, µM (doses to about 57.5 µM), without a hit: at the highest dose activity change, negative = inhibition, most hits filed as inhibitors | hit rate 0.007% among 270,000 | AID 1868; further: potency means the concentration at half of the fitted maximal effect
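The enzyme phosphorylates galactose (100 uM) using ATP (35 uM); inhibition is detected as higher residual ATP, quantified by bioluminescence after 1 h reaction at room temperature, pH 8.0.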
rTrxR1 inhibitor: blocks rat thioredoxin reductase 1. recombinant rTrxR1, NADPH fluorescence consumption, selenite substrate. hit rate 1% among 390,000. Potency, µM (titrated, usually from 114 µM), for the others: at the highest dose activity change, negative = inhibition, most hits filed as inhibitors. AID 588453; further: potency means the concentration at half of the fitted maximal effect; nearly all actives have a fitted effect of over 65% in size
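Rat TrxR1 (90 nM in the dispensed reagent) was pre-reduced with 400 uM NADPH for 5 min at room temperature, then incubated with compound for 15 min. After 400 uM selenite was added, NADPH fluorescence (Ex 340/Em 450 nm) was followed for 8 min.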
Coupling enz: inhibits coupling enzyme system, counter-screen for aldolase hits; coupling enzyme system counterscreen, AmpLite Red fluorescence; activity change, negative = inhibition, % at 58.2 µM, hits read low; hit rate 0.67% among 290,000; AID 2472; in the data active means activity change below about -30%
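Activity here indicates interference with the coupling reaction, not aldolase inhibition. Compounds at 57.5 uM final met coupling enzymes for 10 min at RT; substrate and AmpLite Red detection followed, with a 525/598 nm fluorescence read after 20 min.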
RORgamma inh: inhibitors of mouse ROR gamma transcriptional activity. P51450. Drosophila S2 Gal4-RORgamma UAS-luciferase reporter, 20 h. Potency, µM (doses to about 53.6 µM), without a hit: at the top dose activity change, negative = inhibition, most hits filed as inhibitors. hit rate 5.4% among 310,000; further: potency means the concentration at half of the fitted maximal effect; nearly all actives have a fitted effect of over 60% in size
Target sequence (P51450 whole entry, looked up, the tested form may be a part): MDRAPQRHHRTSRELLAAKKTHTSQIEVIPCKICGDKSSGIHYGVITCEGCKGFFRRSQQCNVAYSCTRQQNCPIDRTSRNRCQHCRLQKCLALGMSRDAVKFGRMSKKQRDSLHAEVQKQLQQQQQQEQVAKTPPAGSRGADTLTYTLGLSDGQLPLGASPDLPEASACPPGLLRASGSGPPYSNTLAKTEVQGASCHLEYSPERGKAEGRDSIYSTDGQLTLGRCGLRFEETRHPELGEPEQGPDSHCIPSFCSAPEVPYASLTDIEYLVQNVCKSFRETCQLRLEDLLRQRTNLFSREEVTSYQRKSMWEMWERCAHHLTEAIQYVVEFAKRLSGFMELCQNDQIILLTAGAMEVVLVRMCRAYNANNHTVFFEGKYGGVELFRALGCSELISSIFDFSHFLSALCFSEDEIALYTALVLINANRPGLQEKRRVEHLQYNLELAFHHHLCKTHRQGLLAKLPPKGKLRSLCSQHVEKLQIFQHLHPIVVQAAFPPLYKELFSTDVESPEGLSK
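Drosophila Schneider cells stably carrying a metallothionein-driven Gal4 DBD–ROR gamma fusion and a UAS-Photinus luciferase reporter were exposed to compound for 1 hr, then induced with copper sulfate (700 uM final) for 20 hr at ambient temperature before luminescence reading.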
VP16 counter: Gal4-VP16 reporter inhibition counter-screen. Drosophila S2 Gal4-VP16 UAS-luciferase, luminescence, 20 h. Potency, µM (highest dose often 53.6 µM), for the others: at the top dose activity, negative = inhibition, usual class: inhibitors. hit rate 3.5% among 310,000;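 further: Gal4-VP16 expression switched on by copper sulfate through the metallothionein promoter; potency means the concentration at half of the fitted maximal effect; nearly all actives have a fitted effect of over 50% in size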
An asterisk follows results filed as active; ? = inconclusive; · = no result shown; ! = not confirmed by another sample; [ ] = remark or other dose. Sampled rows, rich in hits. Any-hit rate of the full collection: about 5.9%. Unless noted, the call rests on the fitted dose curve; in most records, active means well fitted curve in the direction sought with a large enough effect; inconclusive means small, poorly fitted or top-dose-only effect, or another doubt; inactive means no such curve, though single readings can be large; an effect the other way counts as inactive or inconclusive. On the % scale 0 is the no-effect control and ±100 the full control effect.

SMILES	TrxR1 substrate	GALK inh	rTrxR1 inhibitor	Coupling enz	RORgamma inh	VP16 counter
S=c1[nH]nc(-c2cccc(Cl)c2)n1/N=C/c1ccc(-c2ccccc2Br)o1	2%	-7%	13%	-1	0.79µM*	-9%
CC(=O)C(Sc1nc(N2CCOCC2)nc(N2CCOCC2)n1)C(=O)Nc1ccccc1 (stereo not drawn)	-5%	-1%	-26%	6	0.89µM*	?
O=S(=O)(CS(=O)(=O)c1ccccc1)c1ccccc1	-10%	·	11µM*	·	·	·
FC(F)Sc1ccc(NC(=S)NCC2CCCCC2)cc1	-10%	2%	-8%	-5	8.9µM*	10µM*
O=c1oc(-c2ccccc2)cc(Cl)c1Cl	14%[57.1 µM]	-9%	5.6µM*	2	11µM*	10µM*
Cc1ccc(C)c(NC(=S)N/N=C2/CCCCc3ccccc32)c1	-15%	-1%	5%[57.1 µM]	-3	1.6µM*	6.3µM*
CCC(Cc1ccccc1)NC(=O)CCS(=O)(=O)c1cc2c(cc1Cl)NC(=O)CO2 (stereo not drawn)	9%[11.4 µM]	·	23%	·	·	·
O=C(CCl)Nc1cccc2ncccc12	-4%	1%	50µM*	-4	18µM*	?
COc1ccc(NS(=O)(=O)c2cccc(C(=O)NCCCN3CCCC3=O)c2)cc1	-4%[57.1 µM]	·	11%	·	·	·
CCC(=O)NC(=S)Nc1ccc(NC(=O)c2ccco2)cc1	2%[57.1 µM]	1%	-1%[57.1 µM]	1	-19%	8%
O=C(Nc1nc2ccccc2n1CCOc1ccc(Cl)cc1)c1ccco1	13%[57.1 µM]	1%	12%[57.1 µM]	-2	1.4µM*	2.5µM*
CCn1cc(CNc2nc3nonc3nc2N2CCCCC2)cn1	-9%	-1%	5%	2	7.1µM*	?
Cc1ccc(S(=O)(=O)N(C)CC(=O)OCC(=O)NC(=O)NC(C)C)cc1	2%	0%	18%	8	-7%	-2%
COc1ccccc1-c1cc(C(F)(F)F)nc(N2CCCC2)n1	5%	0%	-2%	0	13%	-8%
Cn1cc(CNCc2ccc(OC(F)(F)F)cc2)c(-c2ccc3c(c2)OCCO3)n1	3%	-5%	11%	2	10µM*	3.5µM*
COc1ccc(CCN(C)C(=O)c2c(C)nn(CC(C)C)c2Cl)cc1OC	-7%	-4%	-4%	·	9%	0%
CN(C)c1ccc(C(=C2C=CC(=[N+](C)C)C=C2)c2ccc(N(C)C)cc2)cc1	3%[0.0914 µM]	·	-14%	-58*	1.1µM*	1.6µM*!
COc1ccc(OC)c(C(=O)CSc2nc3cccnc3n2C)c1	1%	1%	9%	-40*	?	?
Nc1nonc1-c1nc2ccccc2n1Cc1ccc(F)cc1Cl	-4%[57.1 µM]	-4%	-8%[2.29 µM]	1	16µM*	?
COc1cccc2sc(NN)nc12	-8%	1%	25%[57.1 µM]	-5	13µM*	22µM*
COc1ccc(C(C)=O)cc1CSCCC(=O)O	-2%	-1%	-4%[57.1 µM]	14	-11%	-4%
Cc1ccc(C)c(S(=O)(=O)N2CCN(C(=O)[C@H](C)N3C(=O)C4CC=CCC4C3=O)CC2)c1 (stereo partly drawn)	7%	·	24%	·	·	·
CCOc1ccc(/C=N/NC(=O)Nc2ccccc2)cc1	-4%[57.1 µM]	4%	15%[57.1 µM]	-1	-8%	0%
C=CCN(CC=C)Cc1nc(N)nc(Nc2ccccc2C)n1	6%	-3%	19%	0	13µM*	-8%
CC(C)C(=O)NC(=S)Nc1c(Cl)ccc2nsnc12	-19%[57.1 µM]	4%	-67%	0	13µM*	-2%
SMILES	TrxR1 substrate	GALK inh	rTrxR1 inhibitor	Coupling enz	RORgamma inh	VP16 counter
Cc1cccc(-n2ncc3c2CCCC3NC(=O)C2(C(N)=O)CC2)c1C (stereo not drawn)	0%	-6%	16%	·	?	7.9µM*
CC(C)CN(C(=O)c1cccc(S(=O)(=O)N2CCN(C)CC2)c1)C1CCS(=O)(=O)C1 (stereo not drawn)	-6%	·	-12%	·	·	·
O=C(NC(=S)Nc1cccnc1)c1cc2ccccc2o1	-4%	·	?	-2	?	-19%
C=CCNC(=O)NC(=S)c1ccccc1	10%	1%	-7%	1	13µM*	?
Cc1ccc(CN2CCC(n3nccc3NC(=O)C3CCOC3)CC2)cc1C (stereo not drawn)	6%	1%	11%	·	5%	-3%
c1ccc(OCc2nnc(-c3ccccc3)o2)cc1	-13%[57.1 µM]	5%	30%[57.1 µM]	0	5%	5%
COc1ccc(F)cc1CN1CCN(c2ncnc3scc(-c4ccccc4)c23)CC1	-6%	-3%	12%[57.1 µM]	-1	0%	5%
CCn1c(=S)[nH]c2nc3c(cc2c1=O)CCCC3	-1%	·	8%	0	1.6µM*	?
c1ccc2nc(-c3cc4ccccc4s3)ccc2c1	-4%	·	10%[0.0914 µM]	·	·	·
COCC(=O)NC1CCN(CC(=O)Nc2ccccc2[N+](=O)[O-])CC1	9%	1%	7%[57.1 µM]	2	-6%	-16%
O=C(CSc1nnc(-c2ccncc2)n1Cc1ccco1)c1ccc(Cl)cc1	8%	-2%	32µM*	2	-12%	-2%
COc1ccc(C(C)=O)cc1CSc1nnc(-c2ccc(Cl)cc2)n1-c1ccccc1	4%	-1%	1%	3	?	16µM*
O=C(NC(=S)N(CCO)Cc1ccccc1)c1ccc(F)cc1Cl	4%	-2%	12%	0	0.56µM*	2.8µM*
O=C1COc2ccc(C(=O)COC(=O)c3ccc([N+](=O)[O-])cc3Cl)cc2N1	-11%	·	50µM*	·	·	·
COC(=O)C(NNc1ccccc1)(NC(=O)c1ccc(F)cc1)C(F)(F)F (stereo not drawn)	-1%	-1%	-12%	0	3%	-12%
Cc1ccc(O)c(C(=O)CC(=O)c2cccc(F)c2)c1	-5%	0%	4%[57.1 µM]	-3	7.9µM*	7.1µM*
N#C/C(=C\c1c(N2CCOCC2)nc2ccccn2c1=O)S(=O)(=O)c1ccccc1	7%[57.1 µM]	1%	6%[57.1 µM]	4	-1%	-4%
COc1cccc(/C=N\NC(=O)Cn2nnc3ccccc32)c1O	4%[57.1 µM]	-3%	18%[57.1 µM]	0	1.3µM*	3.2µM*
COc1ccccc1C(=O)NC(=S)N1CCc2ccccc21	1%[57.1 µM]	0%	5%[57.1 µM]	-3	?	?
CCc1ccccc1NC(=O)CCn1nc(C)c2c(C)n(-c3ccccc3)nc2c1=O	-2%	·	16%	·	·	·
Cc1ccc(-c2noc(CCCC(=O)Nc3cccnc3)n2)cc1	10%[57.1 µM]	-4%	-5%[57.1 µM]	-11	0.56µM*	3.2µM*
C#CCOCCOCCOCCNc1nc(N2CCN(C(=O)CCCCCCCCCCNC(=O)[C@H](CCC(=O)O)n3cc(CCCCCN)nn3)CC2)nc(N2CCN(C(=O)CCCCCCCCCCNC(=O)[C@@H]([C@H](C)O)n3cc(C)nn3)CC2)n1	11%[57.1 µM]	·	19%[57.1 µM]	·	·	·
